Source: PubChem BioAssay (Broad Institute)
HIV Env fusion – HIV envelope-mediated fusion inhibition; HeLa-JRFL Env/CEM21 cell fusion, luciferase; inhibition, % at 12.3 µM; hit rate 1.1% among 360,000;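 active = mean replicate inhibition score of at least 50 and every replicate individually at or above 50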;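 also: 0% = plate neutral controls and 100% = maraviroc near 300 nM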
ALR H2O2 inh – inhibitors of human sulfhydryl oxidase ALR. P55789. purified ALR, DTT oxidation, H2O2 HRP-luminol luminescence. inhibition, % (test concentration not listed). hit rate 3.8% among 290,000;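 active = mean replicate inhibition above about 79%, with every replicate also reaching it, limit read from the data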
Target sequence (P55789 whole entry, looked up): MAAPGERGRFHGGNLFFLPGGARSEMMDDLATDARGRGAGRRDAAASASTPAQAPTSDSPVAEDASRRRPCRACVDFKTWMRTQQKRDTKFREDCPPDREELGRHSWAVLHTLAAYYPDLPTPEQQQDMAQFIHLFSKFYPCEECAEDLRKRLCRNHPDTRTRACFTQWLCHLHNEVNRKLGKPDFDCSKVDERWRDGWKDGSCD
PglD DTNB – PglD (C. jejuni) enzyme inhibition; purified PglD enzyme, DTNB colorimetric CoA detection; inhibition, % at 12.5 µM; hit rate 0.098% among 360,000; in the data active = inhibition above about 16%, passing the limit was not always enough
F508del corr – CFTR F508del correction in bronchial cells | hit rate 0.36% among 350,000 | activity (quench increase), % at 7.58 µM | CFBE cells, YFP halide quenching; stimulated with forskolin plus potentiator P3; % fluorescence drop versus neutral controls | AID 720511;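 active = mean added fluorescence quench of at least 8% versus neutral control, with both replicates also reaching 8%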;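 also: cells transiently co-express mutant CFTR-F508del with the halide-sensitive YFP; corrector assay measuring rescue of mutant channel to the surface after 24 h compound exposure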
Casp6 inh – caspase-6 (human) enzyme inhibition; purified caspase-6, Z-VEID-R110 cleavage fluorescence; AID 686996; hit rate 0.53% among 350,000; inhibition, % at 12.5 µM; P55212;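 active = mean inhibition across replicates at least about 35%, with every replicate also reaching that limit, limit read from the data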;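 also: 0% = median of neutral control wells and 100% = no fluorescence left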
Target sequence (P55212 24-179 limits assumed): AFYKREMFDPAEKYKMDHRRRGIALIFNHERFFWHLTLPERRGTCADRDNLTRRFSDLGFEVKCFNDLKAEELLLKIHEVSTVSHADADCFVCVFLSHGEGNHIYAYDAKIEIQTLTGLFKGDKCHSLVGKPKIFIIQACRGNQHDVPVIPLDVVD
Target sequence (P55212 194-293 limits assumed): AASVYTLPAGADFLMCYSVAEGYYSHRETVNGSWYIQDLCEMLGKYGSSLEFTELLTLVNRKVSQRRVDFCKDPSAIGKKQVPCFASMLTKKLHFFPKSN
NSD2 inh – blocks human histone methyltransferase NSD2 | O96028 | NSD2 peptide methylation, AlphaScreen, 120 min | inhibition, % at 12.5 µM | hit rate 0.54% among 310,000 | AID 743445; in the data active = inhibition above about 50%
Active calls of the source: *; x = no result shown; [ ] = another dose, or the depositor's remark. This is a sample that favours compounds with a hit; in the whole collection about 4.1% have one here.

SMILES	HIV Env fusion	ALR H2O2 inh	PglD DTNB	F508del corr	Casp6 inh	NSD2 inh
C[C@@H]1CN([C@@H](C)CO)S(=O)(=O)c2ccc(C#Cc3ccccn3)cc2O[C@H]1CN(C)Cc1ccccc1	6.5[16.7 µM]	x	-3.2	-1.3	-4.7	x
Cc1ccc(NC(=O)COc2ccc(/C(N)=N/O)cc2)cc1C	x	98.9*	1.5	1.5	1.4	-1.0
CC(C)NC(=O)N(C)C[C@@H]1Oc2ncc(C#CC3CCCCC3)cc2C(=O)N([C@H](C)CO)C[C@@H]1C	12.7[16.7 µM]	x	x	-1.1	x	x
CCCS(=O)(=O)NC(=O)C1(C)CCN(C(=O)COc2ccc(Cl)cc2Cl)C1 (configuration not stated)	55.7*	x	0.4	0.5	-1.9	-3.4
COc1cccc(CNC(=O)C[C@H]2C=C[C@@H](NC(=O)C3CCC3)[C@H](CO)O2)c1	-22.2[16.7 µM]	x	x	-0.1	x	x
CCN1CCN(Cc2oc(CO)cc(=O)c2O)CC1	-25.4	-4.2	1.2	x	x	3.0
CN(C)CC(=O)Nc1ccc2c(c1)[C@@H]1C[C@H](CC(=O)NCc3ccc4c(c3)OCO4)O[C@@H](CO)[C@@H]1O2	2.0[16.7 µM]	x	x	-2.0	x	x
C[C@H]1CN([C@@H](C)CO)C(=O)c2cccc(NC(=O)Nc3ccccc3)c2O[C@H]1CN(C)C	-14.8[16.7 µM]	x	19.1*	-0.3	-0.8	x
COc1ccc2sc(N(CCCN(C)C)C(=O)c3ccc(S(=O)(=O)N4CCCC4)cc3)nc2c1	-15.1	-5.3	1.9	-0.8	-1.3	-0.4
NC(=S)NNc1ccnc2cc(Cl)ccc12	7.3	103.3*	x	-1.4	-4.9	0.3
COc1ccc(S(=O)(=O)Nc2ccc3c(c2)C(=O)N([C@@H](C)CO)C[C@@H](C)[C@@H](CN(C)C(=O)C2CCCCC2)OCCCC[C@H](C)O3)cc1	2.1[16.7 µM]	x	-0.7	0.4	-0.4	x
COc1cccc(CNC(=O)C[C@H]2C=C[C@@H](NC(C)=O)[C@@H](CO)O2)c1	2.1[16.7 µM]	x	-1.6	0.5	1.3	x
COc1ccc(-c2csc(Nc3ccc(Oc4ccccc4)cc3)n2)cc1	77.2*	x	-1.6	-4.1	-1.4	x
CC(=O)N1Cc2cc(N)ccc2Oc2ccccc21	-0.5	88.7*	-3.2	-2.1	1.8	-0.9
NC(=O)C1CCN(CC(=O)Nc2ccccc2Sc2ccc(Cl)cc2)CC1	x	86.6*	7.8	1.3	0.7	-0.6
O=S1(=O)C=C(Sc2nnc(-c3ccccc3)o2)c2ccccc21	x	78.4*	10.6	x	x	x
Cc1oc(-c2cccc(Cl)c2)nc1CS(=O)(=O)CC(=O)NCCCN1CCOCC1	17.1	47.5	-8.6	-3.7	2.5	x
CCCCCCN1CC(O)=C(c2nc3ccccc3[nH]2)C1=N	x	5.4	2.9	2.4	-0.1	-0.3
CC1(C(=O)NNC(=O)c2ccc(=O)oc2)CC1Br (configuration not stated)	-7.1	68.9	-0.5	0.4	41.5*	7.4
Cc1ccc(NC(=O)C2CCN(S(=O)(=O)c3cccc4cccnc34)CC2)nc1	-34.3	95.5*	-1.3	1.7	-0.7	x
O=C(C[C@H]1CC[C@@H](NS(=O)(=O)c2ccccc2)[C@H](CO)O1)N1CCC(Cc2ccccc2)CC1	x	x	x	2.8	0.0	x
O=C(N/N=C/c1ccc(O)cc1)c1cncc(Br)c1	-12.5	99.5*	-3.4	-0.5	3.0	1.6
CCCNC(=O)N1[C@H](CO)[C@H](c2ccccc2)[C@@H]1CNC(=O)C1CCCCC1	x	x	x	-2.5	-3.3	x
CCN(CC)c1ccc2c(C)c(CO)c(=O)oc2c1	-41.3	99.3*	x	-0.1	-4.2	-7.7
Cc1cccc(Oc2ccc3c(c2)cc(C(=O)O)n3C)c1	1.6	98.0*	-2.9	1.6	2.7	-1.4
SMILES	HIV Env fusion	ALR H2O2 inh	PglD DTNB	F508del corr	Casp6 inh	NSD2 inh
Oc1ccc(Br)cc1C=Nc1ccc(Cl)cc1	-16.8	-17.5	x	-4.0	-3.8	-1.6
COc1ccc(S(=O)(=O)N(C)C[C@H]2OCc3cnnn3CCCC(=O)N([C@@H](C)CO)C[C@@H]2C)cc1	x	x	-1.4	1.9	-2.6	x
CCc1ccc(-c2nn(Cc3ccccc3)cc2/C=C/C(=O)O)cc1	x	79.7*	-2.9	x	x	0.1
Cc1noc(C)c1NC(=O)Nc1ccc2c(c1)CC(=O)N([C@@H](C)CO)C[C@@H](C)[C@H](CN(C)Cc1ccc3c(c1)OCO3)O2	-8.7[16.7 µM]	x	-2.8	-1.0	0.6	x
CNC[C@@H]1OCCCC[C@@H](C)Oc2ccc(NS(=O)(=O)c3ccc(OC)cc3)cc2C(=O)N([C@H](C)CO)C[C@H]1C	-17.3[16.7 µM]	x	1.7	-1.6	1.7	x
Cc1noc(C)c1S(=O)(=O)N(C)C[C@H]1Oc2ccc(NC(=O)Nc3cccc4ccccc34)cc2CC(=O)N([C@@H](C)CO)C[C@@H]1C	-4.9[16.7 µM]	x	-0.9	-2.4	-2.0	x
O=[N+]([O-])c1ccccc1/C=N/n1c(-c2cccnc2)n[nH]c1=S	x	30.9	6.7	x	x	0.2
O=C1CCCC2=C1C(c1ccc(Br)cc1)c1c([nH]c(=S)[nH]c1=O)N2 (configuration not stated)	32.3	83.0*	-5.0	x	x	0.4
COc1ccc2[nH]c3c(c2c1)CCC/C3=N\N	35.5	-1.4	0.8	-6.7	-3.6	-1.8
COc1cc(/C=N/NC(=O)c2cccc(S(=O)(=O)N3CCCC3)c2)cc(OC)c1O	-20.0	99.1*	x	-3.2	1.4	0.7
C[C@@H]1CN([C@@H](C)CO)C(=O)c2cc(C3=CCCCC3)cnc2O[C@H]1CN(C)Cc1ccncc1	10.5[16.7 µM]	x	-0.8	-1.4	-0.9	x
CCCCNC(=O)C[C@H]1C[C@@]2(C(=O)OC)C(=C[C@H](C(C)(C)C)O[C@@H]2C)N(Cc2ccc3c(c2)OCO3)C1=O	81.9*	x	x	0.9	0.0	x
COc1cccc(-c2ccc3c(c2)[C@H]2[C@H](CCN2C(=O)C2CCOCC2)[C@@H](CO)N3)c1	x	x	-2.2	0.4	-0.3	x
CCN1CCCc2cc(CN(CCN3CCOCC3)C(=S)Nc3cccc(OC)c3)ccc21	-6.4	86.9*	x	-1.1	-6.9	9.2
C[C@H]1CN([C@@H](C)CO)C(=O)Cc2cc(NC(=O)Cc3ccccc3)ccc2O[C@@H]1CN(C)C(=O)Nc1ccc(F)cc1	x	x	10.8	0.9	-1.3	x
COC(C/C=C\[C@@H](O)[C@@H](C)OCc1ccccc1)OC	1.2	14.0	-6.9	3.1	-0.9	x
Cc1ccc(S(=O)(=O)N[C@H]2C=C[C@H](CC(=O)NCCN3CCCCC3)O[C@@H]2CO)cc1	15.2[16.7 µM]	x	-11.6	-1.5	-6.0	x
O=C(C[C@@H]1CC[C@H]2[C@@H](COC[C@@H](O)CN2Cc2ccccc2)O1)N[C@H]1CCN(Cc2ccccc2)C1	x	x	1.0	-1.3	0.6	x
COc1ccc(NC(=O)CSc2nnc(Cc3cccs3)n2-c2ccc(C)cc2)cc1	x	-9.3	0.5	-2.8	3.8	-0.2
C[C@H](CO)N1C[C@H](C)[C@H](CN(C)S(=O)(=O)c2ccc(Cl)cc2)OCc2ccccc2-c2c(n(C)c3ccccc23)C1=O	81.7*	x	-2.5	-3.2	0.8	x
